Measurements published in ChEMBL document CHEMBL5606458, “ASAP - ZIKV NS2B-NS3 protease fluorescence single point” (2024).
In all, about 2,700 compounds went through this assay and about 160 (5.9%) showed an effect of 50% or more. The entries come from a sample that favours strong results as a whole.

Molecular target: Nonstructural protein 3 (Zika virus) (UniProt A0A024AXB9)
Sequence (A0A024AXB9 as listed by the source): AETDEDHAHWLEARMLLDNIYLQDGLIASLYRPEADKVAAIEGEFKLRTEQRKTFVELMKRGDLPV

Work on `NCc1cccc(NC(=O)[C@H]2CCCN(C(=O)OCc3ccccc3)C2)c1` yielded an inhibition (PRVABC59, Concentration 49.5 uM, Number of replicates 2.0, Standard deviation 2.781365363643047 %) of 3.4%, an inhibition (PRVABC59, Concentration 99.01 uM, Number of replicates 2.0, Standard deviation 2.023258788415892 %) of 8.89% and an inhibition (PRVABC59, Concentration 198.0 uM, Number of replicates 2.0, Standard deviation 2.4646681276670943 %) of 18.5%.

Work on `NCc1cccc(NC(=O)[C@H]2COC3(CCOCC3)N2C(=O)OCc2ccccc2)c1` yielded an inhibition (PRVABC59, Concentration 49.5 uM, Number of replicates 2.0, Standard deviation 0.9938813563000084 %) of 5.38%, an inhibition (PRVABC59, Concentration 99.01 uM, Number of replicates 2.0, Standard deviation 1.914429893589366 %) of 19% and an inhibition (PRVABC59, Concentration 198.0 uM, Number of replicates 2.0, Standard deviation 1.323095447640423 %) of 40.3%.

`NCc1cccc(NC(=O)c2cccc(NC(=O)OCc3ccccc3)n2)c1` was tested, and the inhibition (PRVABC59, Concentration 49.5 uM, Number of replicates 2.0, Standard deviation 2.909357334669415 %) was 5.59%, the inhibition (PRVABC59, Concentration 99.01 uM, Number of replicates 2.0, Standard deviation 2.139765153167162 %) was 18.9% and the inhibition (PRVABC59, Concentration 198.0 uM, Number of replicates 2.0, Standard deviation 5.981167842462736 %) was 37.7%.

Work on `NCc1cccc(NC(=O)[C@@H](NC(=O)OCc2ccccc2)C2CCCCC2)c1` yielded an inhibition (PRVABC59, Concentration 49.5 uM, Number of replicates 2.0, Standard deviation 3.670746053577507 %) of 0.383%, an inhibition (PRVABC59, Concentration 99.01 uM, Number of replicates 2.0, Standard deviation 4.852210894307134 %) of 19.8% and an inhibition (PRVABC59, Concentration 198.0 uM, Number of replicates 2.0, Standard deviation 0.07712401232790286 %) of 99.4%.

Compound `CCn1ccnc(N[C@@H](Cc2c[nH]c3ccccc23)C(N)=O)c1=O` has an inhibition (PRVABC59, Concentration 49.5 uM, Number of replicates 2.0, Standard deviation 1.4026673489298387 %) of 18.1%, an inhibition (PRVABC59, Concentration 99.01 uM, Number of replicates 2.0, Standard deviation 0.19191044848514063 %) of 31.5% and an inhibition (PRVABC59, Concentration 198.0 uM, Number of replicates 2.0, Standard deviation 0.4743186100928729 %) of 43.7%.

In the case of `NCc1cccc(NC(=O)[C@@H](NC(=O)OCc2ccccc2)C(C2CCC2)C2CCC2)c1`, the inhibition (PRVABC59, Concentration 49.5 uM, Number of replicates 2.0, Standard deviation 1.6304646588102472 %) was 8.82%, the inhibition (PRVABC59, Concentration 99.01 uM, Number of replicates 2.0, Standard deviation 1.5618151976061267 %) was 76.8% and the inhibition (PRVABC59, Concentration 198.0 uM, Number of replicates 2.0, Standard deviation 0.10609407012035098 %) was 99.1%.

`NCc1cccc(NC(=O)[C@@H](Cc2c[nH]c3ccccc23)NC(=O)OCc2ccccc2)c1` was tested, and the inhibition (PRVABC59, Concentration 49.5 uM, Number of replicates 2.0, Standard deviation 3.967037724259516 %) was 6.59%, the inhibition (PRVABC59, Concentration 99.01 uM, Number of replicates 2.0, Standard deviation 5.155513103183051 %) was 30% and the inhibition (PRVABC59, Concentration 198.0 uM, Number of replicates 2.0, Standard deviation 1.4247172313715861 %) was 61.6%.

Compound `NCc1cccc(NC(=O)[C@H]2Cc3ccccc3N2C(=O)OCc2ccccc2)c1` has an inhibition (PRVABC59, Concentration 49.5 uM, Number of replicates 2.0, Standard deviation 1.3458327451813832 %) of -2.12%, an inhibition (PRVABC59, Concentration 99.01 uM, Number of replicates 2.0, Standard deviation 2.0252321038631718 %) of 4.14% and an inhibition (PRVABC59, Concentration 198.0 uM, Number of replicates 2.0, Standard deviation 4.242354762898987 %) of 47.3%.

With `COc1cc(COc2cccnc2F)nc(N2CCNCC2)n1` the inhibition (PRVABC59, Concentration 49.5 uM, Number of replicates 2.0, Standard deviation 3.471530038958882 %) was 9.4%, the inhibition (PRVABC59, Concentration 99.01 uM, Number of replicates 2.0, Standard deviation 1.2510762616041597 %) was 17.8% and the inhibition (PRVABC59, Concentration 198.0 uM, Number of replicates 2.0, Standard deviation 5.474495288404173 %) was 24.4%.

In the case of `CC[C@H]1CCN(c2nccn(CC)c2=O)C1`, the inhibition (PRVABC59, Concentration 49.5 uM, Number of replicates 2.0, Standard deviation 1.4176871370399688 %) was 4.12%, the inhibition (PRVABC59, Concentration 99.01 uM, Number of replicates 2.0, Standard deviation 1.8963080974288338 %) was 10.6% and the inhibition (PRVABC59, Concentration 198.0 uM, Number of replicates 2.0, Standard deviation 0.25647537430637324 %) was 21.7%.

`CCn1ccnc(N2C[C@@H](O)[C@H](c3c[nH]c4ccccc34)C2)c1=O` showed an inhibition (PRVABC59, Concentration 49.5 uM, Number of replicates 2.0, Standard deviation 0.5666151507099095 %) of 7.52%, an inhibition (PRVABC59, Concentration 99.01 uM, Number of replicates 2.0, Standard deviation 0.06434104176194275 %) of 18.6% and an inhibition (PRVABC59, Concentration 198.0 uM, Number of replicates 2.0, Standard deviation 0.18264623400765803 %) of 34.5%.

For `Nc1nc(CN2CCNCC2)nc2ccccc12`, the inhibition (PRVABC59, Concentration 99.9 uM, Number of replicates 2.0, Standard deviation 4.738718872161362 %) was -7.53%.

Compound `c1ccc2c([C@H]3CCN(CC[C@H]4CCCO4)C3)c[nH]c2c1` has an inhibition (PRVABC59, Concentration 49.5 uM, Number of replicates 2.0, Standard deviation 2.014848974851422 %) of 6.42%, an inhibition (PRVABC59, Concentration 99.01 uM, Number of replicates 2.0, Standard deviation 1.491910771840746 %) of 12.4% and an inhibition (PRVABC59, Concentration 198.0 uM, Number of replicates 2.0, Standard deviation 1.9789597532326375 %) of 21.4%.

Compound `O=C(O)c1cccc(NC(=O)c2cccc(OCc3c(Cl)cccc3Cl)c2)c1` has an inhibition (PRVABC59, Concentration 49.5 uM, Number of replicates 2.0, Standard deviation 0.05325743212794187 %) of 8.22%, an inhibition (PRVABC59, Concentration 99.01 uM, Number of replicates 2.0, Standard deviation 0.43176580313712193 %) of 15.3% and an inhibition (PRVABC59, Concentration 198.0 uM, Number of replicates 2.0, Standard deviation 0.7170736679224038 %) of 28.4%.

For `NCc1ccc(C[C@H](NC(=O)c2ccccc2)C(=O)N2CCCCC2)cc1`, the inhibition (PRVABC59, Concentration 49.5 uM, Number of replicates 2.0, Standard deviation 1.7023364994641166 %) was 7.06%, the inhibition (PRVABC59, Concentration 99.01 uM, Number of replicates 2.0, Standard deviation 1.0175975565444826 %) was 12.7% and the inhibition (PRVABC59, Concentration 198.0 uM, Number of replicates 2.0, Standard deviation 2.6267332126099125 %) was 22%.

Compound `NCc1ccc(C[C@H](NC(=O)c2ccccc2)C(=O)Nc2cccc(CN)c2)cc1` has an inhibition (PRVABC59, Concentration 49.5 uM, Number of replicates 2.0, Standard deviation 1.4806761079016821 %) of 29.4%, an inhibition (PRVABC59, Concentration 99.01 uM, Number of replicates 2.0, Standard deviation 0.13484294125181392 %) of 48.1% and an inhibition (PRVABC59, Concentration 198.0 uM, Number of replicates 2.0, Standard deviation 0.4356460105984289 %) of 65.1%.

For `N=C(N)NCCC[C@H](NC(=O)[C@H](Cc1ccc(CN)cc1)NC(=O)c1ccccc1)B(O)O`, the inhibition (PRVABC59, Concentration 10.0 uM, Number of replicates 3.0, Standard deviation 0.04927937550217375 %) was 100%, the inhibition (PRVABC59, Concentration 49.5 uM, Number of replicates 2.0, Standard deviation 0.010099059252786384 %) was 99.8% and the inhibition (PRVABC59, Concentration 49.5 uM, Number of replicates 2.0, Standard deviation 0.01807256864147136 %) was 99.7%. For the same compound, the inhibition (PRVABC59, Concentration 49.5 uM, Number of replicates 2.0, Standard deviation 0.060713041042124986 %) was 99.8%, the inhibition (PRVABC59, Concentration 49.5 uM, Number of replicates 2.0, Standard deviation 0.06905879139685818 %) was 99.8% and the inhibition (PRVABC59, Concentration 49.5 uM, Number of replicates 2.0, Standard deviation 0.08298276144570521 %) was 99.9%. For the same compound, the inhibition (PRVABC59, Concentration 49.5 uM, Number of replicates 2.0, Standard deviation 0.10271153264626066 %) was 99.3%, the inhibition (PRVABC59, Concentration 49.5 uM, Number of replicates 2.0, Standard deviation 0.1066443393745092 %) was 99.6% and the inhibition (PRVABC59, Concentration 49.95 uM, Number of replicates 2.0, Standard deviation 0.961660259200824 %) was 101%. The inhibition (PRVABC59, Concentration 99.01 uM, Number of replicates 2.0, Standard deviation 0.020192723708963373 %) was 99.9%, the inhibition (PRVABC59, Concentration 99.01 uM, Number of replicates 2.0, Standard deviation 0.05005292294196158 %) was 99.7% and the inhibition (PRVABC59, Concentration 99.01 uM, Number of replicates 2.0, Standard deviation 0.0511966198231532 %) was 99.7%. The inhibition (PRVABC59, Concentration 99.01 uM, Number of replicates 2.0, Standard deviation 0.06657179015992734 %) was 99.4%, the inhibition (PRVABC59, Concentration 99.01 uM, Number of replicates 2.0, Standard deviation 0.07055854485426984 %) was 99.9% and the inhibition (PRVABC59, Concentration 99.01 uM, Number of replicates 2.0, Standard deviation 0.0908591644954211 %) was 99.8%. For the same compound, the inhibition (PRVABC59, Concentration 99.01 uM, Number of replicates 2.0, Standard deviation 0.09853596007058937 %) was 100%, the inhibition (PRVABC59, Concentration 99.9 uM, Number of replicates 2.0, Standard deviation 0.9426813647289743 %) was 101% and the inhibition (PRVABC59, Concentration 198.0 uM, Number of replicates 2.0, Standard deviation 0.016157415845136337 %) was 99.7%. It also gave an inhibition (PRVABC59, Concentration 198.0 uM, Number of replicates 2.0, Standard deviation 0.0195885064887112 %) of 99.5%, an inhibition (PRVABC59, Concentration 198.0 uM, Number of replicates 2.0, Standard deviation 0.04517602680706901 %) of 99.6% and an inhibition (PRVABC59, Concentration 198.0 uM, Number of replicates 2.0, Standard deviation 0.06178660556739447 %) of 99.7%. It also gave an inhibition (PRVABC59, Concentration 198.0 uM, Number of replicates 2.0, Standard deviation 0.09594645769808005 %) of 99.7%, an inhibition (PRVABC59, Concentration 198.0 uM, Number of replicates 2.0, Standard deviation 0.10841922745899998 %) of 99.2% and an inhibition (PRVABC59, Concentration 198.0 uM, Number of replicates 2.0, Standard deviation 0.1903446087692639 %) of 99.7%.
